Among all 410,000 compounds or so, about 18,000 (4.4%) were called active. About 7% were inconclusive and are not listed. The full list was thinned out, with actives kept by preference. Values without a mark were called inactive. Rule as the data show it: active = activity change below about -60%; inconclusive = no clear call, values can overlap the other calls; inactive = above about -39%.
Test: qHTS Assay for inhibitors of the human cytomegalovirus (HCMV)
Settings: HFF cells, HCMV-luciferase reporter, 72 h; at 57.5 µM; active compounds read low
Summary of the method: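 Cell-based, HFFs, 1000 cells/well, 16 h 37C; cpds in DMSO + HCMV-luc, MOI 1 PFU/cell; 72 h 37C; OneGlo luminescence after 5 min RT; norm. to buffer vs Salinomycin 10uM.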
% is scaled to controls: 0 for no effect and ±100 for the full control effect.

| Compound | activity change, negative = inhibition |
| --- | --- |
| COc1cccc(/C=N/Nc2ncc(C(F)(F)F)cc2Cl)c1O | -102% (active) |
| CCOc1ccccc1C(=O)NC1(C(F)(F)F)C(=O)Nc2c1c(=O)[nH]c(=O)n2-c1ccc(F)cc1 (configuration not stated) | -8.54% |
| COc1ccc(C2c3ccc(O)cc3Oc3ncn(CCCO)c(=N)c32)cc1OC (configuration not stated) | 0% |
| CCN1C(=O)N[C@@H](CCc2ccccc2)C(C(=O)OC)=C1C | -1.16% |
| COc1ccc(S(=O)(=O)Nc2cc3c(C(=O)OC(C)C)c(C)oc3c3ccccc23)cc1 | 4.89% |
| Cc1ccc2nc(N3CCN(c4cccc(Cl)c4)CC3)c3nnnn3c2c1 | -71.6% (active) |
| O=C1CCCC2=C1C(c1cccs1)CC(=O)N2c1ccc(F)cc1 (configuration not stated) | 18.4% |
| Cc1cc(N2CCN(c3cccc(C(F)(F)F)c3)CC2)n2nc(-c3ccccc3)nc2n1 | -20.6% |
| N#Cc1ccc(CSc2nnc(-c3ccccn3)n2-c2ccc(Cl)cc2)cc1 | -9.16% |
| O=S1(=O)CC(N2CCSCC2)CN1Cc1cn(Cc2cccc(Cl)c2)nn1 (configuration not stated) | -0.598% |
| CCOC(=O)CN(C(=O)COc1nc(C)cc(C)c1C#N)c1ccc(Cl)cc1 | -1.87% |
| Brc1ccc(Nc2c3c(nc4ncnn24)CCC3)cc1 | -30.4% |
| COc1ccc(-c2nnc(SC(=O)N3c4ccccc4Sc4ccccc43)o2)cc1 | 10.6% |
| CC(=O)C(C)n1cnc2scc(-c3ccc(C)cc3)c2c1=O (configuration not stated) | -61% (active) |
| COC(=O)c1nc2n(n1)C(c1ccc([N+](=O)[O-])cc1)C(C(=O)Nc1ccc(Cl)cc1)=C(C)N2 (configuration not stated) | 5.33% |
| CC(C)CC1NC(=O)c2cc(Cl)ccc2-n2c1nc1ccccc1c2=O (configuration not stated) | -99.6% (active) |
| CC(C(=O)N1CCN(c2ccccc2F)CC1)c1ccc([N+](=O)[O-])cc1 (configuration not stated) | -11.5% |
| CCOc1cc(/C=C(/C#N)c2ccc(Cl)cc2)cc(Cl)c1OCC(=O)O | -79.4% (active) |
| COc1ccc(OCC(=O)Nc2cccc(C(=O)OCc3cc(=O)n4nc(C)sc4n3)c2)cc1 | 47.5% |

| Compound | activity change, negative = inhibition |
| --- | --- |
| COC(=O)c1ccc2nc(-c3ccc(Cl)cc3)c(Cc3cccc(F)c3)n2c1 | -17.1% |
| CCn1c(=O)cc(OCC(=O)Nc2cc(Cl)c(OC)cc2OC)c2ccccc21 | 0.565% |
| Cc1nn(-c2nc(-c3ccccc3)cc(C(F)(F)F)n2)c(C)c1Cl | -14.9% |
| COc1ccc(S(=O)(=O)N2CCC(C(=O)N3CCCC3)CC2)cc1C | 1.95% |
| Cc1cccc(Cn2c(SCc3ccc(C(=O)N4CCC(C)CC4)cc3)nc3ccncc32)c1 | -62.6% (active) |
| O=C(CCc1nc(CN2CCN(S(=O)(=O)c3ccc(F)cc3)CC2)no1)N1CCCCC1 | -35.8% |
| O=C(N/N=C/c1c(O)n(C2CC2)c(=S)[nH]c1=O)c1ccccc1Cl | -9.9% |
| Cc1cccc(NS(=O)(=O)c2ccc(C)c(C(=O)NCC(c3ccccc3)N(C)C)c2)c1 (configuration not stated) | -101% (active) |
| CCCNC(=O)c1ccc(N2CCC3(CC2)CC(c2cccc(Br)c2)=NO3)c(NC(=O)c2ccco2)c1 | -2.24% |
| CCOc1cccc(NC(=O)c2ccc(F)c(S(=O)(=O)N(CC)c3cccc(C)c3)c2)c1 | -33.3% |
| CCOc1ccc(NS(=O)(=O)c2ccc(Cl)c(C(=O)N(C)Cc3cccnc3)c2)cc1 | -5.24% |
| Cc1ccccc1OCCC(=O)Nc1c(C)n(C)n(-c2ccccc2)c1=O | -31.3% |
| O=C(Cn1cnc2c(oc3ccccc32)c1=O)Nc1ccc(OC(F)(F)F)cc1 | 14% |
| O=C1C=C(c2cccc(Cl)c2O)C[C@@H](c2ccc(F)cc2)C1 | 15.9% |
| CCC(=O)N1CCc2cc(S(=O)(=O)NC(C(=O)Nc3ccc(C(C)=O)cc3)C(C)C)ccc21 (configuration not stated) | 7.35% |
| COC(=O)c1cc(NC(=O)c2sc3ccccc3c2Cl)cc(C(=O)OC)c1 | 5.87% |
| O=C(CC(O)(C(F)(F)F)C(F)(F)F)Nc1ccc(Cl)c(Cl)c1 | -103% (active) |
| O=C(CCc1nc(CN2CCN(S(=O)(=O)c3ccc(Cl)cc3)CC2)no1)N1CCCCC1 | 30.2% |
| CNC(=O)/C(=C\C=C\c1ccccc1)NC(=O)c1ccc([N+](=O)[O-])cc1 | 45.3% |

| Compound | activity change, negative = inhibition |
| --- | --- |
| O=C1/C(=C/c2cccs2)CCC1C1CCCC1 (configuration not stated) | -34.7% |
| O=C(COC(=O)C1(c2ccc(F)cc2)CCCC1)N1CCNC1=O | -24.2% |
| COc1ccc(NC(=O)C(c2ccccc2)N2Cc3ccccc3C2=O)cc1 (configuration not stated) | -2.09% |
| NC(=O)c1ccc(Nc2ccc3c(c2)CCC3)c([N+](=O)[O-])c1 | -8.76% |
| COc1ccccc1CNC(=O)CCn1c(=O)c2ccccc2n(CC(=O)Nc2ccc(Br)cc2F)c1=O | -12.3% |
| O=S(=O)(NCCc1ccc(F)cc1)c1cccc2cccnc12 | -31.1% |
| Cc1no[n+]([O-])c1COc1ccccc1/C=C1\NC(=S)NC1=O | -83.4% (active) |
| OCCC1CN(Cc2ccc3nsnc3c2)CCN1C1CCCC1 (configuration not stated) | -14.5% |
| Cc1ccc(S(=O)(=O)N(C)C)cc1NC(=O)CN1c2cccc3cccc(c23)S1(=O)=O | -17.7% |
| CCOC(=O)c1ccc(NC(=O)CCS(=O)(=O)c2ccc(C)cc2)cc1 | 0% |
| CCNC(=O)c1cc2n(n1)CCCN(Cc1ccc(C)cc1)C2=O | -3.42% |
| Cc1cccc(NC(=O)C2CCN(S(=O)(=O)c3c(C)noc3/C=C/c3ccco3)CC2)c1 | -40% |
| FC(F)(F)c1cccc(-c2cnc3ccccc3n2)c1 | 32.3% |
| CNC(=S)N/N=C/c1ccc(N2CCOCC2)s1 | 26.5% |
| O=C(CCCN1C(=O)/C(=C/c2ccco2)SC1=S)Nc1ccccc1 | -96.7% (active) |
| CC1CN(C(=O)N2CCC(C(=O)NCc3cccs3)CC2)c2ccccc2O1 (configuration not stated) | 8.43% |
| O=c1c(-c2ccc3c(c2)OCCO3)c(C(F)(F)F)oc2cc(O)cc(O)c12 | -90.6% (active) |
| CCOC(=O)Cc1csc(NC(=O)CN(C)S(=O)(=O)c2ccc3c(c2)CCC(=O)N3)n1 | 14.5% |
| CCOC(=O)CNC(=O)CN1C(=O)CCSc2ccccc21 | 55.2% |

Reference: PubChem BioAssay AID1259415 (National Center for Advancing Translational Sciences (NCATS), 2018)
